Keap1-Nrf2 PPI: Keap1-Nrf2 (human) interaction inhibition; AID 504523; hit rate 0.15% among 340,000; inhibition, % at 9.4 µM; Keap1 Kelch-Nrf2 peptide fluorescence polarization, 1536-well; Q14145; in the data active means inhibition above about 12%;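 further: human Keap1 Kelch domain with fluorescein labeled Nrf2 9mer peptide probe; 0% = neutral control wells and 100% = peptide positive control; higher means more block of Keap1 binding to Nrf2 peptide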
Target sequence (Q14145 whole entry, looked up, the tested form may be a part): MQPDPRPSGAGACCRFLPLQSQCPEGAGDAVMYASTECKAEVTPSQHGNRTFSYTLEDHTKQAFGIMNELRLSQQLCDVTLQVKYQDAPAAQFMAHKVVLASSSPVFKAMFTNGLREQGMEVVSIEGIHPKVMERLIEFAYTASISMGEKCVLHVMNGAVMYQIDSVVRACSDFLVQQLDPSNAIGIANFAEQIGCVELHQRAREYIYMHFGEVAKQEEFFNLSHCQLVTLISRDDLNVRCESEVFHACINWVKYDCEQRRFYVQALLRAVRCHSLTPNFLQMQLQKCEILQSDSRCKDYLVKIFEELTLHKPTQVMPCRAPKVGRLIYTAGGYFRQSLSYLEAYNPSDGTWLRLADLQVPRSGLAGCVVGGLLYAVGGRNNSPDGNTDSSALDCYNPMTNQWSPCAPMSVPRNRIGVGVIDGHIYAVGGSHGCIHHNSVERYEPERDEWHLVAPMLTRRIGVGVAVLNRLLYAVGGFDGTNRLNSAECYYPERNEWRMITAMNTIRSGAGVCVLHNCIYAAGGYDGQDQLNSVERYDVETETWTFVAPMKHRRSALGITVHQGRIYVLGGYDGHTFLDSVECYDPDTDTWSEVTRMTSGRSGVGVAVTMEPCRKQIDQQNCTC
LANA-H2A inh: blocks KSHV LANA binding to histone H2A/H2B; hit rate 0.6% among 320,000; inhibition, % (concentration not given with the values); Q9QR71; cell-free LANA-H2A/H2B peptide, fluorescence polarization; in the data active means inhibition mostly above about 10%, no sharp cut-off; inactive means mostly below about 6.7%
LANA DNA inh: blocks KSHV LANA C-terminal domain binding to DNA. MBP-C-LANA/FAM-LBS DNA binding, fluorescence polarization. inhibition, % at 9 µM. hit rate 0.078% among 340,000;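 active means highest replicate inhibition at or above 60% at 9 µM, even if other replicates fall short; inactive means all replicates below 60% inhibition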;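 further: 0% = neutral control wells and 100% = 4 µM acridine orange control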
Cardiac RTF inh: cardiac RTF calcium desensitization; P19429+P45379; IANBD-labeled cardiac RTF, Ca2+ fluorescence; inhibition, % at 7.15 µM; hit rate 0.12% among 340,000; AID 493244;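 active means inhibition above the mean inhibition of all tested compounds plus 3 SD, cut at about 17% in these data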;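 further: assay run at fixed EC70 calcium of 1.6 mM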
cardiac RTF act: increases calcium sensitivity of human cardiac regulated thin filaments; P19429+P45379; IANBD-labeled TnC RTF fluorescence at EC20 calcium; 0% EC20 calcium, 100% full calcium; activation, % at 7.2 µM; hit rate 0.24% among 340,000;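 active means activation above the mean over all tested compounds plus 3 SD, cut at about 30% in these data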;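 further: rise in fluorescence read as greater calcium sensitivity of cardiac thin filaments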
* marks the source's active call; other numbers are inactive results; i = inactive; . = no result shown; + = active, no number; ! = not active in a repeat. A selection: hits, their analogues and other compounds. The true share with any hit is near 0.99%.

SMILES	Keap1-Nrf2 PPI	LANA-H2A inh	LANA DNA inh	Cardiac RTF inh	cardiac RTF act
COc1cc2c(cc1OC)CN(C(=O)c1nn(Cc3ccccc3)c(=O)c3ccccc13)CC2	1	-8	1	-4	-4
O=C(NCc1cccc(C(F)(F)F)c1)C1CCCN(c2ncccn2)C1 (stereo unspecified)	4	131*	1	0	-6
Cc1cccc(C(=O)N2CCCC(N3CCN(c4ccc(F)cc4)CC3)C2)n1 (stereo unspecified)	-6	3	1	0	-4
CCn1ccnc1CN(C)Cc1cn(-c2cc(C)ccc2C)nc1-c1ccccc1	-3	20*	0	-13	1
CCCSc1nnc2c(n1)OC(c1cccn1C)N(C(C)=O)c1ccccc1-2 (stereo unspecified)	0	-2	-2	1	-8
Cc1cc(/C=C2\C(=N)N3C(SCc4ccccc4)=NSC3=NC2=O)c(C)n1Cc1ccccc1	1	1	0	-4	1
COc1ccccc1N1C(C)=CC(=C(C#N)c2nc3ccccc3s2)C=C1C	2	1	2	-44	53*
O=C(Nc1ccccn1)c1cccs1	-1	4	1	3	1
Cc1ccc(C)c(C(=O)COC(=O)CCCC(=O)Nc2cc(C(F)(F)F)ccc2Cl)c1	-11	12*	-1	4	4
CC(=O)c1ccc(NC(=O)N2C3CCC2CC(O)(c2cccnc2)C3)cc1 (stereo unspecified)	2	124*	0	-4	4
Cc1ccc(S(=O)(=O)NC2(C(F)(F)F)C(=O)Nc3c2c(=O)[nH]c(=O)n3-c2ccccc2)cc1 (stereo unspecified)	-2	-3	1	-20	-2
N#CC1(NC(=O)COC(=O)C2=COCCO2)CCCCC1	194*	9	.	-185	8
CC1CN(S(=O)(=O)c2cccc(C(=O)N=c3sccn3C)c2)CC(C)O1 (stereo unspecified)	-8	2	-1	-18	-2
C[C@H]1c2cccc(O)c2C(O)=C2C(=O)[C@]3(O)C(O)=C(C(N)=O)C(=O)[C@@H](N(C)C)C3[C@@H](O)C21 (stereo partly specified)	3	0	-1	8	2
CCN(CC)CCOC(=O)c1ccc(N/C=C(/C#N)c2nc(-c3ccc4c(c3)OCO4)cs2)cc1	-4	-5	0	5	-9
Cc1cc([N+](=O)[O-])cc2c1NC(=O)C2(O)N1CCCC(C)C1 (stereo unspecified)	-2	-2	-1	-10	-7
O=C(O)CCCCCN1C(=O)C(O)=C(C(=O)/C=C/c2ccccc2)C1c1ccc2c(c1)OCO2 (stereo unspecified)	1	0	-1	.	.
CCc1cc[n+](C(C(=S)Nc2cccc(C)c2)=C([O-])c2ccc(C)c([N+](=O)[O-])c2)cc1	0	.	0	0	7
CC(C)OCCCNC(=O)CN1C(=O)CSc2ccc(S(=O)(=O)N3CCCCC3)cc21	0	22*	2	4	-3
CCOc1ccccc1N(C)S(=O)(=O)c1ccc2[nH]cc(C(=O)N(CCOC)CCOC)c(=O)c2c1	-3	3	1	-2	7
CCOC(=O)/C(=C/C=C1\Sc2cc(C)c(C)cc2N1CC)C(C)=O	-21	.	-19	-209	160*
COc1ccc(Cl)cc1NC(=O)c1ocnc1C	0	18*	0	-9	-1
CCC/C(=N/NC(=O)c1cccc(Cl)c1)c1ccccc1	-1	14*	1	-12	3
NC(=O)c1c(NC(=O)C2COc3ccccc3O2)sc2c1CCN(Cc1ccccc1)C2 (stereo unspecified)	-2	-1	23	-77	38*
COc1ccc(CCNC(=O)C2CC(O)CN2S(=O)(=O)c2ccc(Cl)cc2)cc1OC (stereo unspecified)	0	0	12	3	-3
SMILES	Keap1-Nrf2 PPI	LANA-H2A inh	LANA DNA inh	Cardiac RTF inh	cardiac RTF act
CC1=C(/C=N/Nc2ccc([N+](=O)[O-])cc2[N+](=O)[O-])C(C)(C)CCC1	-3	-5	0	3	-14
Nc1ccc(NC(=O)c2ccc(C(=O)Nc3ccc(N)cc3)cc2)cc1	7	-2	0	0	-7
CCCCC(C(=O)OCC)C(N)Cc1ccc(F)cc1 (stereo unspecified)	-5	20*	1	-5	-3
C=CCn1c(SCC(=O)Nc2ccccc2C)nc(O)cc1=O	2	-12	1	1	1
O=C(NCCCN1CCOCC1)c1c(-c2ccccc2)sc2ccccc12	-2	.	1	-11	-5
CC(=O)NCCCCCCNC(C)=O	-2	31*!	-1	5	3
O=C(NCCc1ccc(Cl)cc1)c1cnccn1	-3	+	0	-4	-4
Cc1cc(C)c(NC(=O)CS)c(Cl)c1	0	18*	0	2	3
COCCn1c(SCC(=O)NC2CC2)nnc1-c1ccc(Cl)cc1	-5	-4	0	-4	3
O=C(Nc1cc([N+](=O)[O-])ccc1F)C1CC1	6	29*	1	-1	-3
Brc1ccc(-c2cnnc(N3CCCC3)n2)cc1	-3	-1	2	-57	79*
C[n+]1c2cc(N)ccc2cc2ccc(N)cc21	+	.	195*	i	+
CSc1ncccc1C(=O)N1CCCC(CCC(=O)NCc2ccc(F)c(F)c2)C1 (stereo unspecified)	-4	14*	0	-1	2
CCN(CCn1cccn1)C(=O)c1cc(COc2cc(C)ccc2C)on1	2	37*	0	-4	3
Cc1ccc(N(CC(=O)NCc2ccc(F)cc2)C(=O)CCC(=O)Nc2ccccn2)cc1C	-5	26*	1	-9	2
O=c1[nH]ncc2c3ccccc3n(Cc3cccc(Cl)c3)c12	-13	3	2	-54	56*
CN(C)c1ccc(/C=C/c2nc3ccccc3c(=O)n2CCO)cc1	-57	-17	12	-135	38*
Cn1nc(C(F)(F)F)c2cc(C(=O)NC3CC3)sc21	-8	-2	0	0	3
COc1ccc(N/C=C/C(=O)c2cc(OC)c(OC)c(OC)c2)cc1	1	12*	0	-1	-5
O=C(/C=C/Nc1ccccc1)c1ccc(Cl)cc1Cl	-2	5.1*	-2	-6	-9
O=C(CCn1nc(-c2ccc(Cl)cc2)c2ccccc2c1=O)NCC1CCCO1 (stereo unspecified)	-4	-1	0	-7	0
Cc1ccccc1NC(=O)C1CCN(C2=NS(=O)(=O)c3ccccc32)CC1	1	1	61*	-5	8
Cc1ccc2c(c1)CCCN2CC(=O)N(C)c1c(N)n(Cc2ccccc2)c(=O)[nH]c1=O	7	6	13	-55	38*
